# Inconclusive results are not listed. A number with no mark means an inactive call. Active and inactive are the calls of the source. The call rests on the fitted dose curve; tested in HEK293 reporter line.
# Assay: qHTS for Inhibitors of the Functional Ribonucleoprotein Complex (vRNP) of Lassa (LASV) Arenavirus: Viability assay - alamar blue signal for LASV Primary Screen (AID 1347083); further: nearly all actives have a fitted effect of over 80% in size
# Conditions: cell viability, alamar blue fluorescence (LASV minigenome counter-screen); series mostly up to 57.5 µM; activity change, negative = reduced viability: at the top concentration
# On the % scale 0 is the no-effect control and ±100 the full control effect; potency means the concentration at half of the fitted maximal effect.
SMILES,"activity change, negative = reduced viability",Potency
COc1ccnc2[nH]cc(C(=O)C(=O)N3CCN(C(=O)c4ccccc4)C[C@@H]3C)c12,-30.2%,–
COc1ccc(-c2cc(=O)c3c(O)cc(O)c(-c4cc(-c5cc(=O)c6c(O)cc(OC)cc6o5)ccc4OC)c3o2)cc1,6.8% [at 24.7 µM],–
CCCCCOC(=O)Nc1nc(=O)n([C@@H]2O[C@H](C)[C@@H](O)C2O)cc1F (stereo partly drawn),-27.9%,–
CC(=O)c1ccc[nH]1,-14.3% [at 115 µM],–
CC(=O)O[C@@H]1CC[C@@]2(C)[C@H](C1)[C@H](OC(C)=O)C[C@@H]1[C@@H]2C[C@H]2[C@@H]3CN4C[C@H](C)CC[C@H]4[C@H](C)[C@H]3CC[C@@]12O,14.2% [at 24.7 µM],–
Oc1ccc(C2CCN(c3ccnc4ccccc34)CC2)cc1O,–,6.85 µM (active)
COc1ccc(C2CC(=O)c3c(O)cc(O)cc3O2)cc1O (stereo not drawn),-0.227%,–
C[C@H]([C@@H](O)[C@@H](O)[C@@H](C)C(C)(C)C)[C@H]1CC[C@H]2C3CC[C@H]4C[C@H](OS(=O)(=O)O)[C@@H](OS(=O)(=O)O)C[C@]4(C)[C@H]3CC[C@]12C (stereo partly drawn),12.7%,–
CC(C)c1c(C(=O)Nc2ccccc2)c(-c2ccccc2)c(-c2ccc(F)cc2)n1CC[C@H](O)C[C@@H](O)CC(=O)O,-26.8%,–
O=c1c(-c2ccc(O)cc2)coc2c(C3OC(CO)C(O)C(O)C3O)c(O)ccc12 (stereo not drawn),6.71%,–
Cc1cnn(C)c1C(=O)Nc1cc(Nc2ccc3c(C=Cc4ccccn4)n[nH]c3c2)ccc1F,–,19.3 µM (active)
O=C(O)C[C@H](O)C[C@H](O)C=Cc1c(C2CC2)nc2ccccc2c1-c1ccc(F)cc1,–,24.3 µM (active)
COc1ccc([C@@H]2CC(=O)c3c(O)cc(O[C@@H]4O[C@H](CO)[C@@H](O)[C@H](O)[C@H]4OC4O[C@@H](C)[C@H](O)[C@@H](O)[C@H]4O)cc3O2)cc1O (stereo partly drawn),-3.6% [at 24.7 µM],–
CC(=O)O[C@@]12CO[C@@H]1C[C@H](OC1OCC(O)C(O)C1O)[C@@]1(C)C(=O)[C@H](O)C3=C(C)[C@@H](OC(=O)[C@H](O)[C@@H](NC(=O)c4ccccc4)c4ccccc4)C[C@@](O)([C@@H](OC(=O)c4ccccc4)C12)C3(C)C (stereo partly drawn),–,20 µM (active)
COC(/C(C)=C/C=C/C(C)=C/c1coc(C)n1)C(C)C1CC(O)C2(C)OC2C=CC(C)C2CC(CC(=O)O2)CC2OC2C(=O)O1 (stereo not drawn),12.8%,–
CO[C@H]1O[C@@H]2O[C@@]3(C)CC[C@@H]4[C@@H](C)CC[C@@H]([C@H]1C)[C@@]24OO3,-28.7%,–
CN(C(Cc1ccc(OS(=O)(=O)c2cccc3cnccc23)cc1)C(=O)N1CCN(c2ccccc2)CC1)S(=O)(=O)c1cccc2cnccc12 (stereo not drawn),–,21.7 µM (active)
COC(=O)C1C2CC3c4[nH]c5cc(OC)ccc5c4CCN3CC2CC(O)C1OC (stereo not drawn),9.65%,–

# — PubChem BioAssay (NCATS)
